According to PubChem BioAssay (EPA / NIEHS):
Values joined by “and” are separate entries in the source; they are usually repeats but may differ in a detail not shown here. Equal values may be shown once. Records with an inconclusive call do not appear. More than one record can exist for a structure, and the calls need not agree. Active and inactive are the calls of the source. How the source made its calls, unless noted: active means hit-call score of the fitted dose curve at least 0.9, where 1 is the maximum; inconclusive means response in the unintended direction; inactive means score below 0.9.

Tests used:
[1] = molecular target: Estrogen receptor (Homo sapiens) (UniProt P03372); assay: OT_ERa_GFPERaERE_0480: Odyssey Thera (OT) 8-hour HeLa Transcription Induction Assay for Estrogen Receptor (AID 2283381; active means hit-call score of the fitted dose curve at least 0.9, where 1 is the maximum; inactive means score below 0.9)
Sequence of Estrogen receptor (Homo sapiens) (P03372 whole entry, looked up): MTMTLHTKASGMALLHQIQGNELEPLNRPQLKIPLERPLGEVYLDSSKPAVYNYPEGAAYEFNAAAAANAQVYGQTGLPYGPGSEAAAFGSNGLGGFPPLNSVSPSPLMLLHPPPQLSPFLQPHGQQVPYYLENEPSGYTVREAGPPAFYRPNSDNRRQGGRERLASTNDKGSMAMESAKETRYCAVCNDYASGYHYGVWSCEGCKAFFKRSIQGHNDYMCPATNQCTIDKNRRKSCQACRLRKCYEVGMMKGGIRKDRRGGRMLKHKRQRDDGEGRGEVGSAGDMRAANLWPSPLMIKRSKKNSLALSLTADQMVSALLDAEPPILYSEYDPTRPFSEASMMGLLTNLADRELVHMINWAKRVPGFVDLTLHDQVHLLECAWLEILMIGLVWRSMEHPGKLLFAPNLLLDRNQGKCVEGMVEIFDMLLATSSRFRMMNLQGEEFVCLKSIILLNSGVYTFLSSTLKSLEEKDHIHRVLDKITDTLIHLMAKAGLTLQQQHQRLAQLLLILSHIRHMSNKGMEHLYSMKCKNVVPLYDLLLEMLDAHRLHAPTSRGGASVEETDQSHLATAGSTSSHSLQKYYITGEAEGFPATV
Outline: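 An 8 h HeLa transcription-induction format with a GFP reporter under ERE control, read by fluorescence microscopy; single endpoint fitted positively with DMSO as baseline.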

[2] = molecular target: Estrogen receptor (Homo sapiens) (UniProt P03372); assay: OT_ERa_GFPERaERE_0120: Odyssey Thera (OT) 2-hour HeLa Transcription Induction Assay for Estrogen Receptor (AID 2283382)
Outline: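 Two-hour compound treatment of HeLa cells preceded microscopy imaging of an inducible fluorescent reporter. Image-based quantification gave one endpoint, analysed for signal increase relative to DMSO controls.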

[3] = molecular target: Bile acid receptor (Homo sapiens) (UniProt Q96RI1); assay: OT_FXR_FXRSRC1_0480: Odyssey Thera (OT) 8-hour HEK293T Protein-Complementation Assay for Farnesoid X receptor/SRC-1 Co-activator (AID 2283383)
Sequence of Bile acid receptor (Homo sapiens) (Q96RI1 whole entry, looked up): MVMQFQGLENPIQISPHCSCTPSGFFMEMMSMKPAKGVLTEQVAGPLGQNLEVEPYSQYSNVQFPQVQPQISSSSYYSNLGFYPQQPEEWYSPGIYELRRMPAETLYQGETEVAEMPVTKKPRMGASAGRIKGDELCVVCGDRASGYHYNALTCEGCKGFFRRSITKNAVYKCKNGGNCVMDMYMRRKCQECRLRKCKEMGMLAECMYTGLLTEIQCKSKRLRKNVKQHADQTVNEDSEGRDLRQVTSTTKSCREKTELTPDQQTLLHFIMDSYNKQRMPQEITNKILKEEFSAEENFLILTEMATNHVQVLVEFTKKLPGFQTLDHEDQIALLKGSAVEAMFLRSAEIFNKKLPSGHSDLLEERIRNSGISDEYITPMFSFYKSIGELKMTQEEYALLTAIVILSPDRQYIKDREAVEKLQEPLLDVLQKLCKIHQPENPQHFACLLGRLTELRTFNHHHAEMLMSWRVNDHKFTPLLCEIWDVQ
Outline: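 Readings were taken 8 h after dosing HEK293T cells in a split-reporter complementation format pairing FXR with SRC-1. Increased fluorescence relative to DMSO-treated wells defined activity.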

[4] = molecular target: Bile acid receptor (Homo sapiens) (UniProt Q96RI1); assay: OT_FXR_FXRSRC1_1440: Odyssey Thera (OT) 24-hour HEK293T Protein-Complementation Assay for Farnesoid X receptor/SRC-1 Co-activator (AID 2283384)
Outline: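 Single endpoint, analysed for increased fluorescence against DMSO controls. HEK293T cells carrying FXR and SRC-1 linked to complementary reporter halves were exposed to chemicals for 24 h before reading.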

[5] = molecular target: Retinoic acid receptor RXR-alpha (Homo sapiens) (UniProt P19793); assay: OT_NURR1_NURR1RXRa_0480: Odyssey Thera (OT) 8-hour HEK293T Protein Complementation Assay for Nurr1/retinoid X receptor (RXR) (AID 2283385)
Sequence of Retinoic acid receptor RXR-alpha (Homo sapiens) (P19793 whole entry, looked up, the tested form may be a part): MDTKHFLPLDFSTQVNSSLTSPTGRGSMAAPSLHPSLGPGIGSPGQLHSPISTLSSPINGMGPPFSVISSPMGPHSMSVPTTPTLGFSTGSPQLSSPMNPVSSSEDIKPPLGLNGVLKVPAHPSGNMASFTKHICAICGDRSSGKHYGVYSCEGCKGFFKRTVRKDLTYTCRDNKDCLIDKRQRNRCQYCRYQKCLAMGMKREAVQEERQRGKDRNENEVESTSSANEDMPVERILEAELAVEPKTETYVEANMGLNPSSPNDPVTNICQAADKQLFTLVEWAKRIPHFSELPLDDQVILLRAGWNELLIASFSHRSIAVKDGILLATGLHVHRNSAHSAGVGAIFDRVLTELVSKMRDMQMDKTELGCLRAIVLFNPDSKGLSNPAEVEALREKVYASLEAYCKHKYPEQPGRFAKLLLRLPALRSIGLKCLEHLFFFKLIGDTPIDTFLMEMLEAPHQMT
Outline: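 Gain in fluorescent complementation signal over DMSO, measured 8 hours after chemical dosing of human kidney HEK293T cells, indicated enhanced Nurr1–RXRα association.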

[6] = molecular target: Peroxisome proliferator-activated receptor gamma (Homo sapiens) (UniProt P37231); assay: OT_PPARg_PPARgSRC1_0480: Odyssey Thera (OT) 8-hour Protein-Complementation Assay for Peroxisome Proliferator-activated Receptor Gamma / SRC-1 Co-activator (AID 2283387);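 further: nuclear to cytoplasmic split Venus YFP fluorescence ratio reporting PPARg SRC-1 interaction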
Sequence of Peroxisome proliferator-activated receptor gamma (Homo sapiens) (P37231 whole entry, looked up, the tested form may be a part): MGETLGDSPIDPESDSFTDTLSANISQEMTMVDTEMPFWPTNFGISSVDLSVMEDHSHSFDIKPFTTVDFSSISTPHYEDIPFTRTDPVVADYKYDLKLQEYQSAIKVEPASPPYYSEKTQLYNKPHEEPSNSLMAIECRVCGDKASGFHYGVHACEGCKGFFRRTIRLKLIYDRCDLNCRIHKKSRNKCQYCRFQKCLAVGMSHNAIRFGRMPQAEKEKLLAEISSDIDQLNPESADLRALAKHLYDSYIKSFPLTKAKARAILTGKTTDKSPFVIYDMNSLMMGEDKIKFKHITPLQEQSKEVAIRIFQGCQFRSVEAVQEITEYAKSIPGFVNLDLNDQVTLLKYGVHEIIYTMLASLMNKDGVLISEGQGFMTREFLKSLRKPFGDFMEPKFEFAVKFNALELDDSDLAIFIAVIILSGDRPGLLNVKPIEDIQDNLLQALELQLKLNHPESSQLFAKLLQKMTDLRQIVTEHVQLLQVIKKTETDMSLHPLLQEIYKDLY
Outline: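 HEK293T transiently transfected with PPARg and SRC-1 fused to Venus YFP fragments, compounds 8 h at 37C. Fixed, Draq5-stained cells imaged; nuclear/cytoplasmic 488 nm fluorescence ratio over at least 350 cells per image; gain fitted versus DMSO.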

[7] = molecular target: Peroxisome proliferator-activated receptor gamma (Homo sapiens) (UniProt P37231); assay: OT_PPARg_PPARgSRC1_1440: Odyssey Thera (OT) 24-hour Protein-Complementation Assay for Peroxisome Proliferator-activated Receptor Gamma/ SRC-1 Co-activator (AID 2283388)
Outline: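 Readout: nuclear-to-cytoplasmic 488 nm fluorescence ratio, ≥350 cells per image, 8 images per well, after 24 h compound exposure of HEK293T expressing PPARg/SRC-1 split-YFP fusions. Activity fitted in positive direction against DMSO.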

[8] = read-out: Tumor necrosis factor receptor superfamily member 6 (Homo sapiens) (UniProt P25445); assay: LTEA_HepaRG_FAS: Life Technologies and Expression Analysis (LTEA) Assay for Fas cell surface death receptor (FAS) using HepaRG (AID 2283447; active means hit-call score of the fitted dose curve at least 0.9, where 1 is the maximum; inactive means score below 0.9); conditions: mRNA level, 48 h; actives raise or lower the signal
Outline: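 FAS transcript level was measured by TaqMan qRT-PCR against three housekeeping genes after 48 h chemical exposure. Cells were HepaRG, 0.5% DMSO vehicle, with a top concentration of 100 uM and half-log dilutions over eight points, in duplicate.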

[9] = read-out: Fatty acid synthase (Homo sapiens) (UniProt P49327); assay: LTEA_HepaRG_FASN: Life Technologies and Expression Analysis (LTEA) Assay for Fatty Acid Synthase (FASN) using HepaRG (AID 2283448; active means hit-call score of the fitted dose curve at least 0.9, where 1 is the maximum; inactive means score below 0.9;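 on AC50: differentiated human HepaRG liver cells in serum-free induction medium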); conditions: mRNA level, 48 h; actives raise or lower the signal
Outline: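 In human HepaRG cultures, 48 h chemical exposure (up to 100 uM, 0.5% DMSO) preceded TaqMan qRT-PCR of FASN.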

[10] = read-out: Cyclin D2 (CCND2), CCND2 (gene 894); assay: LTEA_HepaRG_CCND2: Life Technologies and Expression Analysis (LTEA) Assay for Cyclin D2 (CCND2) using HepaRG (AID 2283449; active means hit-call score of the fitted dose curve at least 0.9, where 1 is the maximum; inactive means score below 0.9); conditions: mRNA level, 48 h; actives raise or lower the signal
Outline: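 CCND2 transcript levels, quantified by qRT-PCR and normalised to three housekeeping genes, were fitted bidirectionally against 0.5% DMSO. HepaRG cultures were dosed 48 h in duplicate with an 8-point half-log series up to 100 uM.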

[11] = read-out: Cyclin Dependent Kinase Inhibitor 1A (CDKN1A), CDKN1A (gene 1026); assay: LTEA_HepaRG_CDKN1A: Life Technologies and Expression Analysis (LTEA) Assay for Cyclin Dependent Kinase Inhibitor 1A (CDKN1A) using HepaRG (AID 2283450; active means hit-call score of the fitted dose curve at least 0.9, where 1 is the maximum; inactive means score below 0.9); conditions: mRNA level, 48 h; actives raise or lower the signal
Outline: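 HepaRG, 48 h dosing, 8-pt half-log series from 100 uM top, 0.5% DMSO vehicle, duplicates. Readout: TaqMan qRT-PCR of CDKN1A transcript, housekeeping-normalized (ACTB, GAPDH, POLR2A). Up/down curve fit relative to DMSO.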

[12] = molecular target: Retinoic acid receptor RXR-alpha (Homo sapiens) (UniProt P19793); assay: OT_NURR1_NURR1RXRa_1440: Odyssey Thera (OT) 24-hour HEK293T Protein Complementation Assay for Nurr1/retinoid X receptor (RXR) (AID 2283386)
Outline: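 Cell-based binding reporter: HEK293T cells, 24 h exposure, fluorescence-detected fragment complementation, DMSO as baseline.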

[13] = CEETOX_H295R_OHPREG: CeeTox H295R High-throughput Steroidogenesis Assay for OH-Pregnenolone (OHPREG) (AID 2283434; active means hit-call score of the fitted dose curve at least 0.9, where 1 is the maximum; inactive means score below 0.9); conditions: actives raise or lower the signal
Outline: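 Secreted 17alpha-hydroxypregnenolone measured by HPLC-MS/MS after liquid-liquid extraction. Human adrenal H295R cells received 48 h forskolin (10 uM) stimulation before 48 h chemical exposure at 0.1% final DMSO; MTT viability in same wells; bidirectional fit against DMSO.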

[14] = CEETOX_H295R_OHPROG: CeeTox H295R High-throughput Steroidogenesis Assay for OH-Progesterone (OHPROG) (AID 2283435; active means hit-call score of the fitted dose curve at least 0.9, where 1 is the maximum; inactive means score below 0.9;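 on AC50: 17alpha-hydroxyprogesterone secreted into medium measured by HPLC-MS/MS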); conditions: actives raise or lower the signal
Outline: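 Human adrenocortical H295R cells, passage 10 or lower, were treated with chemical for 48 h after forskolin priming, and hormone output in the medium was quantified by LC-MS/MS.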

[15] = CEETOX_H295R_11DCORT: CeeTox H295R High-throughput Steroidogenesis Assay for 11-Deoxycortisol (11DCORT) (AID 2283432; active means hit-call score of the fitted dose curve at least 0.9, where 1 is the maximum; inactive means score below 0.9;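 further: 11-deoxycortisol secreted into the medium measured by LC-MS/MS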); conditions: actives raise or lower the signal
Outline: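 H295R cells prestimulated 48 h with 10 uM forskolin, then exposed 48 h to chemical in 0.1% DMSO. 11-Deoxycortisol in medium quantified by HPLC-MS/MS after MTBE extraction; bidirectional fit versus DMSO. MTT viability read in same wells.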

[16] = CEETOX_H295R_ANDR: CeeTox H295R High-throughput Steroidogenesis Assay for Androstenedione (ANDR) (AID 2283436; active means hit-call score of the fitted dose curve at least 0.9, where 1 is the maximum; inactive means score below 0.9); conditions: actives raise or lower the signal
Outline: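 Medium from 48 h chemical-treated H295R adrenal cells was extracted with MTBE and androstenedione measured by LC-MS/MS. Activity was fit in both directions relative to DMSO. Cytotoxic concentrations were re-tested after dilution until MTT viability reached ≥70%.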

[17] = CEETOX_H295R_CORTIC: CeeTox H295R High-throughput Steroidogenesis Assay for Corticosterone (CORTIC) (AID 2283437; active means hit-call score of the fitted dose curve at least 0.9, where 1 is the maximum; inactive means score below 0.9); conditions: actives raise or lower the signal
Outline: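 Medium corticosterone was quantified by tandem mass spectrometry following 48 hours of chemical exposure (0.1% DMSO) in human H295R cells previously stimulated 48 hours with 10 uM forskolin. Viability checked by MTT; chemicals diluted and retested when viability fell below 70%.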

[18] = CEETOX_H295R_CORTISOL: CeeTox H295R High-throughput Steroidogenesis Assay for Cortisol (AID 2283438; active means hit-call score of the fitted dose curve at least 0.9, where 1 is the maximum; inactive means score below 0.9;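 further: cortisol secreted into medium quantified by LC-MS/MS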); conditions: actives raise or lower the signal
Outline: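 Steroidogenesis in H295R, per modified OECD 456: 48 h forskolin (10 uM), then 48 h exposure, 0.1% DMSO. Cortisol by extraction and tandem MS; viability by MTT (570/650 nm); cytotoxic chemicals diluted and re-tested.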

[19] = CEETOX_H295R_DOC: CeeTox H295R High-throughput Steroidogenesis Assay for DOC (AID 2283439; active means hit-call score of the fitted dose curve at least 0.9, where 1 is the maximum; inactive means score below 0.9); conditions: actives raise or lower the signal
Outline: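 H295R, fsk 10 uM ×48 h pre, cmpd ×48 h (0.1% DMSO). Media → MTBE extr. → LC-MS/MS, DOC. Bidirectional fit vs DMSO; MTT viability same wells, re-test diluted if <70%.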

[20] = CEETOX_H295R_ESTRONE: CeeTox H295R High-throughput Steroidogenesis Assay for Estrone (AID 2283441; active means hit-call score of the fitted dose curve at least 0.9, where 1 is the maximum; inactive means score below 0.9;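 further: estrone secreted into medium measured by LC-MS/MS after dansyl derivatization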); conditions: actives raise or lower the signal
Outline: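 Forskolin-stimulated H295R cells are treated 48 h with chemical, and estrone in the medium is measured by LC-MS/MS. Activity is fitted in both directions relative to DMSO controls, with chemicals diluted until MTT viability reaches at least 70%.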

Measured: AC50

Sequence of Fatty acid synthase (Homo sapiens) (P49327 whole entry, looked up): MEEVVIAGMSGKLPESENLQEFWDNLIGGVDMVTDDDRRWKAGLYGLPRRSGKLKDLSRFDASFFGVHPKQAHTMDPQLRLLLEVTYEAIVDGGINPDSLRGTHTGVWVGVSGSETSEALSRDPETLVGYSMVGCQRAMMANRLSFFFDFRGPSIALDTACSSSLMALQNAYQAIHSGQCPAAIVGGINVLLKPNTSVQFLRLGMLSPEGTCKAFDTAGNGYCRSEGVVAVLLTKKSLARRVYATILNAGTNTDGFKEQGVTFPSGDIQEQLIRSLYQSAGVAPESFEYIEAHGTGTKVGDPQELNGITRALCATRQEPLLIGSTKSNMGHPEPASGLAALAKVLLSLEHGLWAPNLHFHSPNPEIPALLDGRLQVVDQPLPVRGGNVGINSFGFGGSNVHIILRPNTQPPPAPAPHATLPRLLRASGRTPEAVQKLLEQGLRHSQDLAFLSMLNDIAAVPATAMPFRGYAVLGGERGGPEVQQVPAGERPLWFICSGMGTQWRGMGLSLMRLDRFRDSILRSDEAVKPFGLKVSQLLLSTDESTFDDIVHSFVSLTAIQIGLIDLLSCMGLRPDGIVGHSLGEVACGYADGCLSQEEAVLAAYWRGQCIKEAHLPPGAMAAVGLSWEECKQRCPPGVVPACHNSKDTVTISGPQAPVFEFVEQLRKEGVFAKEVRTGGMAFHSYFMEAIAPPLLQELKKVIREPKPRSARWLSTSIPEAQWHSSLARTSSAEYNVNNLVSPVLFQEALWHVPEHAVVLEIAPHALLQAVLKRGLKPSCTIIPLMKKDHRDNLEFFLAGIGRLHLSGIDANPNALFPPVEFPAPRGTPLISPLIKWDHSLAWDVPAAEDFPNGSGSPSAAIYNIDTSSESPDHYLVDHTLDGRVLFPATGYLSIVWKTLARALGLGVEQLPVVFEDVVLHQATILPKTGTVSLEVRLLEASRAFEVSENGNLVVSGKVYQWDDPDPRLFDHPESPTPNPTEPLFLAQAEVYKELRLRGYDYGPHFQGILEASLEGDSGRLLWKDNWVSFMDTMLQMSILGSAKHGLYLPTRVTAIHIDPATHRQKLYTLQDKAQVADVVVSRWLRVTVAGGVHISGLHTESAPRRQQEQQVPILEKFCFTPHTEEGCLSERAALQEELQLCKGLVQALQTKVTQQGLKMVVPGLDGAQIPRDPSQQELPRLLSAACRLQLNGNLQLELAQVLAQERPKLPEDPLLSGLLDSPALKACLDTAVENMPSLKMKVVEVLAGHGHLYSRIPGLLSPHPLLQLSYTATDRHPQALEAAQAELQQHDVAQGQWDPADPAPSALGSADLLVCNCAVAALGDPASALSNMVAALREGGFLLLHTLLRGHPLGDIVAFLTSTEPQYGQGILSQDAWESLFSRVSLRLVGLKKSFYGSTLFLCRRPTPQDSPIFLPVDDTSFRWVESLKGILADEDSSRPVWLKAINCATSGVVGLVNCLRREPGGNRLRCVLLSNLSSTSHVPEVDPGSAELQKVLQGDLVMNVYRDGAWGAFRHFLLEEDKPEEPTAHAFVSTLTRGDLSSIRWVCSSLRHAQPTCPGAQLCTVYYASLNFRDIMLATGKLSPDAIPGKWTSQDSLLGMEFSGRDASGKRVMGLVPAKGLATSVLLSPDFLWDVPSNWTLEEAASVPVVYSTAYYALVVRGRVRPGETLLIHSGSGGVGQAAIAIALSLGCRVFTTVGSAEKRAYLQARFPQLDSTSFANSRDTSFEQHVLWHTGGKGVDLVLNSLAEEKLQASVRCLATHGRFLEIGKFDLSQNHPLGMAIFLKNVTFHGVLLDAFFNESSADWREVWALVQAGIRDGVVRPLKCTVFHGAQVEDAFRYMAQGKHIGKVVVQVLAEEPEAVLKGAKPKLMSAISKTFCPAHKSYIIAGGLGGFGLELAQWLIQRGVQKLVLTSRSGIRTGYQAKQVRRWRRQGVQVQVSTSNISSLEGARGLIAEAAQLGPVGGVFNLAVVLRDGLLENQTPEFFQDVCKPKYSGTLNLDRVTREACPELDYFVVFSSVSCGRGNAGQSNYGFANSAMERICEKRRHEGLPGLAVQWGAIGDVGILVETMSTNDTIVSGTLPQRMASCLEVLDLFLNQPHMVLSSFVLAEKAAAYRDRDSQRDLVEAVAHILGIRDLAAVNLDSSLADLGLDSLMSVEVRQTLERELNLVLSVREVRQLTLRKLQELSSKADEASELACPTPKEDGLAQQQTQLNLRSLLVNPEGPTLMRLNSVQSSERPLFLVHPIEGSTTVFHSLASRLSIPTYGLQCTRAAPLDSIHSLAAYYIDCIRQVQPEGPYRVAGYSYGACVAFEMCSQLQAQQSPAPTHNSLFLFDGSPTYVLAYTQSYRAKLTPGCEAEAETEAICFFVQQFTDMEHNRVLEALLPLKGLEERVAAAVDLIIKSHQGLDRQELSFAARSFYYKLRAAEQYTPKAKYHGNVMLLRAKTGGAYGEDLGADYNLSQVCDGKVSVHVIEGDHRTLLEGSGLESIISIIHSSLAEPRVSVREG

CCCCCCCCCCO
inactive: [1] | [2] | [3] | [4] | [5] | [6] | [7] | [8] | [9] | [10] | [11]

CCNc1cccc(C)c1
inactive: [1] | [2] | [5] | [12] | [6] | [7] | [8] | [9] | [10] | [11]

Cc1ccc(Cl)cc1
inactive: [1] | [2] | [3] | [5] | [12] | [6] | [7] | [8] | [9] | [10] | [11]

CC1(C)CC(N=C=O)CC(C)(CN=C=O)C1 (stereo not given)
active: [9] 69.7 µM
not listed: [2] | [15] | [16] | [17] | [18] | [19] | [20]
inactive: all other assays above

CCCCCCCCCCCCCO
inactive: [1] | [2] | [5] | [12] | [6] | [7] | [8] | [9] | [10] | [11]
active: [5] 67.5 µM

Nc1nc(N)c2nc(CNc3ccc(C(=O)N[C@@H](CCC(=O)O)C(=O)O)cc3)cnc2n1
inactive: [1] | [2] | [3] | [4] | [5] | [8] | [10] | [11]
active: [9] 0.0999 µM

Cc1nc(-c2ccc3c(c2)CCN(CCC2CCC(NC(=O)/C=C/c4ccc(F)cc4)CC2)CC3)no1 (stereo not given)
active: [15] 0.199 µM | [13] 0.0518 µM | [14] 0.224 µM | [16] 0.365 µM | [19] 0.0532 µM
not listed: [3] | [12]
inactive: all other assays above

CC(=O)C(C)=CC1C(C)=CCCC1(C)C (stereo not given)
active: [2] 12.3 µM
inactive: [1] | [5] | [6] | [7] | [8] | [9] | [11]

Cc1ccc(N(C)C)cc1
inactive: [1] | [2] | [5] | [12] | [6] | [7] | [8] | [9] | [10] | [11]

C1CCC(SSC2CCCCC2)CC1
inactive: [1] | [2] | [5] | [6] | [7] | [8] | [9] | [11]
active: [5] 79.5 µM

CCCCCCCCCCCC(=O)OC
inactive: [2] | [3] | [4] | [5] | [12] | [6] | [7] | [8] | [9] | [10] | [11]

Cc1ccc(C)c(O)c1C
inactive: [2] | [5] | [12] | [6] | [7] | [8] | [9] | [10] | [11]

CCOC(=O)C(C)(C)Oc1ccc(Cl)cc1
inactive: [2] | [3] | [4] | [6] | [7] | [8] | [9] | [11]
active: [10] 12.2 µM

CC=Cc1ccc(O)c(OC)c1
inactive: [5] | [12] | [6] | [7] | [14] | [8] | [9] | [10] | [11]
active: [1] 76.2 µM | [13] 37.3 µM

Cc1oc(-c2ccccc2)nc1CCOc1cccc2c1ccn2CCC(=O)O
inactive: [2] | [5] | [10]
active: [6] 2.57 µM and 4.49 µM | [7] 3.58 µM and 2.88 µM | [8] 87.9 µM | [9] 11.9 µM | [11] 71.2 µM

Cc1ccc(C)c(C)c1
inactive: [1] | [5] | [6] | [7] | [8] | [9] | [10] | [11]

CCCCCC(=O)O
inactive: [1] | [5] | [6] | [7] | [8] | [9] | [10] | [11]

CC1=C(/C=C/C(C)=C/C=C/C(C)=C/CO)C(C)(C)CCC1
inactive: [2] | [5] | [6] | [7] | [8] | [9] | [10] | [11]
active: [5] 18.5 µM

COCCOC[C@H](CC1(C(=O)NC2CCC(C(=O)O)CC2)CCCC1)C(=O)Oc1ccc2c(c1)CCC2 (stereo not given in full)
inactive: [1] | [5] | [6] | [7] | [8] | [9] | [10] | [11]

CC(C)c1ccc(C(=O)N=C(N)N)cc1S(C)(=O)=O
inactive: [1] | [5] | [6] | [7] | [9]
active: [8] 0.669 µM | [10] 0.634 µM | [11] 0.361 µM

NCCO
inactive: [1] | [5] | [12] | [8] | [9] | [10] | [11]

Clc1cc(Cl)c(Cl)cc1Cl
inactive: [1] | [5] | [12] | [6] | [7] | [8] | [9] | [10] | [11]
